Cycloheximide cs: Cycloheximide Counterscreen for Small Molecule Inhibitors of Shiga Toxin; 300,000 tested, 12% active; max response, %; cell reporter, cycloheximide protein synthesis inhibition counterscreen; AID 2314, 2010; in the data active means max response mostly above about 13%, no sharp cut-off; inactive means mostly below about 14%; further: read at 38.3 µM for the half of the compounds with a filed dose; 0% is about no effect
Shiga toxin inh: A qHTS for Small Molecule Inhibitors of Shiga Toxin; Vero cells, Shiga toxin protein synthesis inhibition reporter; inhibition, % at 38.7 µM; 290,000 tested, 9.2% active; AID 2315, 2010; in the data active means inhibition mostly above about 28%, no sharp cut-off; inactive means mostly below about 43%; further: 0% is about no effect
Lassa entry inh: qHTS for Inhibitors of binding or entry into cells for Lassa Virus. Potency, µM (titrated, usually from 37.9 µM), inactives show at the top dose activity change, negative = inhibition, usual class: inhibitors. AID 540256, 2011. 300,000 tested, 1.2% active. Lassa virus pseudotype entry inhibition, cell reporter; calls by dose curve; tested in HEK293 cells; further: potency means the concentration at half of the fitted maximal effect; on the % scale 0 is the no-effect control and ±100 the full control effect; nearly all actives have a fitted effect of over 50% in size
AMA1-RON2 inh: qHTS for Inhibitors of AMA1-RON; Towards Development of Antimalarial Drug Lead: Primary Screen; Potency, µM (series often up to 58.2 µM), for the others: at the highest dose activity change, negative = inhibition, actives largely listed as inhibitors; AID 720542, 2013; AlphaScreen AMA1-biotinylated RON2 peptide binding; 360,000 tested, 0.2% active; active means well fitted inhibition curve with a large enough effect; inconclusive means small, poorly fitted or top-dose-only effect; inactive means no such curve, though single readings can be large or run the other way;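 further: potency means the concentration at half of the fitted maximal effect; 0% = vehicle wells and -100% = peptide control; nearly all actives have a fitted effect of over 45% in size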
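AMA1 (3D7) with his tag at 25 nM final met compounds first, then biotinylated RON2 peptide at 25 nM; detection used donor plus acceptor beads, 10 µg/mL apiece, read by AlphaScreen after 30 min at room temperature.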
MARV entry inh: qHTS for inhibitors of binding or entry into cells for Marburg Virus; Marburg virus pseudotyped entry inhibition, cell reporter; Potency, µM (series often up to 37.8 µM), for inactives: at the top dose activity change, negative = inhibition, hits mostly inhibitors; 300,000 tested, 1.8% active; AID 540276, 2011; calls by dose curve; tested in HEK293 cells; further: potency means the concentration at half of the fitted maximal effect; on the % scale 0 is the no-effect control and ±100 the full control effect
* = called active by the depositor; ? = inconclusive; . = no result given; + = active, no number; [ ] = remark or other dose. The sample as a whole holds a higher share of hits than the screen did.

SMILES	Cycloheximide cs	Shiga toxin inh	Lassa entry inh	AMA1-RON2 inh	MARV entry inh
COc1ccc(C2=NN(c3ccccc3)C(c3cn(CCC(=O)O)nc3-c3ccccc3)C2)cc1 (stereo unspecified)	12	30	-3%	17%	4%[46.1 µM]
Cc1cc2oc(C(=O)N3CCN(CCc4ccccn4)CC3)c(C)c2cc1C	-2	-7	.	-5%	.
CC1C/C(=N\NC(=S)NCc2ccccc2)CC(C)(C)C1 (stereo unspecified)	-1	14	?	20%	?
CCOC(=O)c1cnc(/N=C/N(C)C)s1	27	36	21%	13%	23%[46.1 µM]
O=C(N/N=C/c1ccc([N+](=O)[O-])o1)c1cc2ccccc2o1	11	-11	.	-13%	.
CCOC(=O)CCN(C(=S)Nc1ccccc1)C1CCCCC1	.	.	6%[46.1 µM]	8%	?
Cc1nnc(NC(=O)COc2ccccc2)s1	1	-9	21%	32%	9%
Cc1cc(Cl)ccc1OCC(=O)Nn1c(C)ccc1C	-1	-6	1%	21%	-3%
CC(C)CN(C(=O)COC(=O)CCSc1ccc(Cl)cc1)c1c(N)n(Cc2ccccc2)c(=O)[nH]c1=O	.	.	.	5%	.
Cc1ccc(C(=O)NCC(=O)NC2CCCCCC2)cc1	+	26*	25%	-15%	8%
COc1ccc2[nH]c(-c3ccc(F)cc3F)cc(=O)c2c1	26*	+	.	.	.
COc1ccc(-c2cc(=Nc3ccccc3)c3cc(C)ccc3o2)cc1	86*	97*	-5%	-18%	?
COc1ccc(OC)c(CCNC(=O)c2cnn(-c3ccccc3)c2-n2cccc2)c1	.	.	-4%[46.1 µM]	.	?
O=C(N/N=C\c1ccc2c(c1)OCO2)c1ccco1	28*	59*	?	11%	?
Cn1cccc1C(=O)NCCc1ccc(Cl)cc1	46*	125*	.	-11%	.
O=C(NCC1COc2ccccc2O1)c1ccc(F)c(S(=O)(=O)N2CCOCC2)c1 (stereo unspecified)	.	.	5%	-15%	-7%
O=C(Nc1nc(=O)[nH]s1)c1ccccc1	7	2	1%	0%	-10%[46.1 µM]
COc1ccc(-c2cc(C(=O)Nc3c(C(=O)c4ccc(C)cc4)oc4ccccc34)no2)cc1	.	.	-1%[46.1 µM]	.	20%[46.1 µM]
OCC#Cc1cnc2ccccc2c1	26*	21	13%	3%	9%
CSC1=NC(=O)/C(=C/c2ccc(SC)cc2)S1	31*	96	?	-3%	-10%[46.1 µM]
CCCC(=O)Nc1nnc(CCc2ccccc2)s1	7	12	.	3%	.
COc1ccc(CN=Cc2c(O)[nH]c3ccccc23)cc1	27*	25*	-24%	-11%	?
Cc1ccc(/C=N/NC(=O)c2ccoc2C)o1	44*	117*	11%	4%	?
Cc1cc(/C(N)=N/OC(=O)c2cccc(Cl)c2)no1	59*	111*	?	-6%	?
N/C(=N\OC(=O)c1ccc(Cl)c([N+](=O)[O-])c1)c1ccccn1	72*	141*	?	16%	3.2µM*
SMILES	Cycloheximide cs	Shiga toxin inh	Lassa entry inh	AMA1-RON2 inh	MARV entry inh
CCc1cccc2c(-c3ccccc3)nc(SCC(=O)Nc3ccccc3OC)nc12	.	.	19%[46.1 µM]	.	-24%[46.1 µM]
O=C(Nc1ccc(-c2nc3cc(NC(=O)c4cccs4)ccc3o2)cc1)c1cccs1	0	-1	15µM*	-2%	8.2µM*
CCCSc1ccc([C@H]2N[C@@](CC(C)C)(C(=O)OC)[C@H]3C(=O)N(CC)C(=O)[C@@H]23)cc1	.	.	.	6%	.
O=C(CSc1nc2ccccc2c(=O)n1NC(=O)c1ccccc1)c1ccc(Cl)cc1	34*	98*	?	2%	?
O=C(Nc1ccccc1)N1CCCC1	-3	-1	?	1%	10%
N#C/C(=C/c1ccc(N2CCCCC2)o1)C(=O)Nc1ccc(Cl)cc1	35*	76*	?	-5%	3%
CCn1c2ccccc2c2cc(CN3CCN(Cc4ccccc4Cl)CC3)ccc21	.	.	-17%[46.1 µM]	.	.
O=C(Nc1nnc(-c2ccco2)o1)c1ccc2ccccc2c1	-2	-2	?	49%	14µM*
Cc1ccccc1NC(=O)NCCc1nc2ccccc2[nH]1	-3	8	6%	1%	?
Clc1ccc(N2COC3c4cccc5cccc(c45)C32)cc1 (stereo unspecified)	13	49*	15%	-16%	-18%
O=C(Nc1cccc(C(F)(F)F)c1)c1cnc2n(c1=O)CCS2	-2	-4	.	3%	.
Cc1ccc(Cc2cc(-c3ccc(C)cc3)n[nH]c2=O)cc1	40*	52*	?	-18%	?
Cc1cccnc1NC(=O)/C=C/c1ccc2c(c1)OCO2	50*	85*	-4%	8%	-8%
O=C(O)CN1C(=O)/C(=C\c2ccccc2OCc2ccc(Cl)cc2Cl)SC1=S	16*	38*	9%[46.1 µM]	-15%	-15%[46.1 µM]
C/C(=N\NC(=O)c1c(Cl)cnn1C)c1cccc(NC(=O)c2ccc(C)cc2)c1	21*	109*	.	14%	.
CCCCOCCCNc1ncnc2c1[nH]c1ccccc12	-3	-6	?	15%	5.2µM*
COc1ccc(NC(=O)c2cc3ccccc3cc2OC)cc1OC	15*	23	.	-10%	.
Clc1ccc(-n2cnc3c(Cl)ncnc32)cc1Cl	.	.	1%	5%	-15%
COc1ccc(OC)c2c(N3CCN(C)CC3)cc(C(F)(F)F)nc12	-2	1	-1%	-11%	9%[46.1 µM]
COc1ccc(OCCSc2ncn[nH]2)cc1	17	30	?	-3%	?
CSc1ccc(-c2ccco2)nn1	25*	127*	-2%	-7%	23%
COc1ccccc1CNC(=O)CCn1c(=O)c2ccccc2n(CC(=O)Nc2cc(Cl)ccc2C)c1=O	.	.	-19%[46.1 µM]	.	?
CCC(=O)Nc1nc2ccccc2n1Cc1ccc(Cl)cc1	-2	45	?	108%	12µM*
COC(=O)c1cc(-c2ccc(Cl)cc2Cl)n[nH]1	29*	63*	.	-4%	.
CCOc1ccc(Cn2c(-c3ccc(OCC)c(OC)c3)nc3ccccc32)cc1OC	.	.	-6%[46.1 µM]	.	?
CC1(C)OC2OC(C3COC(=O)O3)C(OC(=O)c3ccccc3)C2O1 (stereo unspecified)	.	.	10%[46.1 µM]	-8%	17%[46.1 µM]
Cc1c(C(=O)Nc2ccc(F)cc2)nnn1-c1cccc(C(F)(F)F)c1	47*	49*	?	10%	-1%[46.1 µM]
COc1ccc(NC(=O)c2cc(C)nn2-c2ccccc2)cc1	37*	58*	3%	21%	?
CCCN1CC=C2C(C#N)=C(N)C(C#N)(C#N)C(c3cccc(OC)c3OC)C2C1 (stereo unspecified)	13	-3	-12%	12%	-2%
